# Only some compounds are listed: those with a hit (about 2.8% of all), similar ones and a draw of the others.
# MsrA inh – bovine MsrA enzyme inhibitors, primary screen, biochemical, absorbance, HTS. AID 651718, 2012. Methionine sulfoxide reductase A (Bos taurus). inhibition, % at 15.5 µM. purified bovine MsrA, absorbance read-out. 0.75% of 360,000 active; in the data active means inhibition above about 4.5%;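 further: 0% = vehicle wells with enzyme and 100% = reference inhibitor wells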
# KLK7 zymogen act – proKLK7 zymogen activators, primary screen, biochemical, fluorescence intensity; Kallikrein-7 (Homo sapiens), P49862; purified proKLK7, EDANS-DABCYL substrate fluorescence; 100% is mature enzyme control, 0% vehicle; activation, % at 7 µM; 0.9% of 370,000 active;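 active means activation above the mean of all tested compounds plus 3 SD, computed per campaign excluding outliers beyond control limits, cut at about 13% in these data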
# Target sequence (P49862 whole entry, looked up): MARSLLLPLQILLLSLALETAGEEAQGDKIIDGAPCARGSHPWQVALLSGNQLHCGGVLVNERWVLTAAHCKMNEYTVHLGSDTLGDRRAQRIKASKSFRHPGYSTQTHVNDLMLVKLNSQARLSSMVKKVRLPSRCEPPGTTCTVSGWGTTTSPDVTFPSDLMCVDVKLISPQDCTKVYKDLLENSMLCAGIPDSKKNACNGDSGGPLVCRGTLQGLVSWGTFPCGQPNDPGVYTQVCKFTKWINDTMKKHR
# MsrA act – bovine MsrA enzyme activators, primary screen, biochemical, absorbance, HTS | Methionine sulfoxide reductase A (Bos taurus) | purified bovine MsrA, absorbance read-out | activation, % at 10.6 µM | 0.3% of 360,000 active; in the data active means activation above about 7.5%;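 further: 0% = vehicle and 100% = reference activator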
# SMARCA2 act – SMARCA2 (BRM) function activators, primary screen, cell-based, luminescence, high throughput; activation, % at 9.1 µM; MG213 cells, MMTV-luciferase reporter, dexamethasone, overnight; AID 652017, 2013; 1% of 370,000 active; in the data active means activation above about 7.8%;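 further: 0% = vehicle wells and 100% = reference activator wells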
# SMARCA2 conf – SMARCA2 (BRM) function activators, confirmation, cell-based, luminescence, triplicate; 30% of 3,500 active; activation, % at 9.1 µM; shares compounds with SMARCA2 act; MG213 cells, MMTV-luciferase with dexamethasone, overnight; MG213 cells expressing E1A, Rb sequestered; DMSO wells 0%, reference activator 100%;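 active means activation above its plate's cutoff, the mean activation of tested wells plus 3 SD, cut at about 7.9% in these data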
# GAL4-VP16 Luc – GAL4-VP16 luciferase reporter activation, counter-screen for SMARCA2 (BRM) activator project, cell-based, pG5luc, luminescence, high throughput. AID 686939, 2013. activation, % at 9.1 µM. 41% of 3,500 active. shares compounds with SMARCA2 act. HEK293 GAL4-VP16 pG5luc reporter; scaled: DMSO wells 0%, SAHA wells 100%;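 active means activation above the solvent-only control well mean plus 3 SD, averaged across control plates, cut at about 5.2% in these data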
# An asterisk follows results filed as active; x = no result given.
SMILES,MsrA inh,KLK7 zymogen act,MsrA act,SMARCA2 act,SMARCA2 conf,GAL4-VP16 Luc
CCCCCCn1c(=O)n2n(c1=O)[C@@H]1CN(S(=O)(=O)c3ccc(C)cc3)C[C@]1(O)[C@@H](OC(=O)NC1CCCC1)C2,0,0,-6,-2,x,x
Cc1cccc2c(=O)n3c(cc12)-c1[nH]c2ccccc2c1CC3,1,3,-2,6,x,x
O=C(Nc1nnc(C(F)(F)F)s1)c1cccnc1,1,-1,-1,9.0*,3,9.3*
CCCN(C)C1CN(Cc2cn(Cc3ccc(C)cc3)nn2)S(=O)(=O)C1 (configuration not stated),1,0,-8,-5,x,x
COc1ccc2c(c1)C(=O)C1(CC2)OC1c1cccnc1 (configuration not stated),-1,-1,-3,4,x,x
O=C(COC(=O)c1nc(Cl)ccc1Cl)c1ccc[nH]1,1,0,-1,-2,x,x
O=S(=O)(Nc1ccc(S(=O)(=O)N2CCCCCC2)cc1)c1cccs1,-1,0,-6,1,x,x
CC(=O)c1cnc2cc(-c3ccc(C)cc3)nn2c1C,0,0,-4,10*,3,9.9*
O=C(CN1CCSC1=O)N1CCN(S(=O)(=O)c2ccccc2)CC1,0,0,-9,-2,x,x
O=C1c2ccccc2C(=O)N1CCC#C/C=C1\c2ccccc2C(=O)N1c1ccccc1,0,1,-1,3,x,x
CCOC(=O)c1cc2c(=O)n3cccc(C)c3nc2n(Cc2ccco2)c1=NC(=O)c1ccc(C)cc1,x,x,-1,x,x,x
Cn1c(=O)c(=O)n(C)c2cc(S(=O)(=O)N3CCN(c4ccccc4Cl)CC3)ccc21,x,0,x,2,x,x
CCOC(=O)c1c(NC(=O)C(NCCN(C)C)c2ccccc2)sc2c1CCCC2 (configuration not stated),-2,0,-9,13*,-14,4
CCCc1cc2c(=O)c(-c3ccccn3)coc2cc1OC,0,0,-3,11*,18*,6.2*
Cc1ccc(C)c(N2CCN(S(=O)(=O)c3c(C)[nH]c(C)c3C(=O)N3CCCCC3)CC2)c1,-1,0,-2,-2,x,x
COc1cc(C(=O)N2CCCC(C)(C(=O)NS(=O)(=O)C3CC3)C2)cc(OC)c1OC (configuration not stated),0,0,-2,3,x,x
O=C(NC(=S)Nc1ccc(O)cc1)C1CCCC1,0,0,-3,1,x,x
CC(=O)O[C@@H](C[C@@H](C)C1=C2C[C@H](O)C3[C@@]4(C)CCC(=O)C(C)(C)C4CC[C@]3(C)[C@@]2(C)CC1)[C@H]1OC1(C)C (some centres not stated),-1,-1,1,-1,x,x
O=C(CSc1nnnn1C1CCCC1)c1ccc2c(c1)OCCO2,0,0,-2,8.3*,4,5.4*
CSC[C@H]1CN(c2ccc(Br)cc2)C(=O)[C@@H]1CC(=O)Nc1ccc(Br)cc1,0,0,-3,0,x,x
Cc1cc(C)cc(NC(=O)CCc2c(C)nn(-c3ccc(N4CCCCC4)nn3)c2C)c1,0,0,-7,11*,3,6.3*
COc1cc(NC(=O)[C@@H](Cc2ccccc2)NC(=O)[C@H]2O[C@@H](n3ccc(=O)[nH]c3=O)[C@H](O)[C@@H]2O)cc(OC)c1OC,0,0,x,-2,x,x
COc1ccc(/C(N)=N/OC(=O)c2ccco2)cc1,0,-1,-2,8.6*,7,13*
COc1ccc(-c2csc(CCn3nc(C)cc3C)n2)cc1,2,-1,-4,-6,x,x
Cc1ccc(NC(=O)c2ccc(OCC3CCCO3)cc2)cc1Cl (configuration not stated),0,0,-2,-4,x,x
SMILES,MsrA inh,KLK7 zymogen act,MsrA act,SMARCA2 act,SMARCA2 conf,GAL4-VP16 Luc
COC(=O)Cn1c(=NC(=O)c2cc(-c3cccs3)nc3ccccc23)sc2cc(S(N)(=O)=O)ccc21,3,-83,-6,-2,x,x
O=C(O)CC1S/C(=N\N=C2CCCCCCC2)N(c2ccccc2)C1=O (configuration not stated),1,0,-7,-2,x,x
CCOC(=O)C1CCN(c2cc3c(cc2NC(=O)c2ccc(OC)c(OC)c2)n(C)c(=O)n3C)CC1,0,4,-1,-3,x,x
OCCCc1nc2n(n1)C(c1ccccc1Cl)C=C(c1cccs1)N2 (configuration not stated),x,x,-5,x,x,x
COc1ccccc1-c1nc(-c2ccncc2)no1,-1,0,1,10*,9.8*,11*
Cc1ccc(C(=O)Nc2ccc3c(c2)nc2n3CCSC2)cc1,0,-11,-3,4,x,x
COc1cc2nc(Nc3ccc(C)c(Cl)c3)nc(N)c2cc1OC,0,-2,-1,9.5*,-7,-1
Cc1nc(NCCc2ccccc2)sc1C(=O)N(C)C,0,0,-1,8.6*,3,4
NS(=O)(=O)c1cc2c(cc1Cl)NC(C1CC3C=CC1C3)NS2(=O)=O (configuration not stated),-2,0,-11,-2,x,x
COc1cccc2c1[C@H](/C=C/c1ccccc1)[C@@H]([C@H](O)CO)OC2,x,0,x,-2,x,x
CSc1nsc(SCC(=O)Nc2ccccc2)n1,0,0,-3,8.8*,6,1
C/C(=N\NC(=O)c1ccc(F)cc1)c1ccccn1,-1,0,0,9.6*,-12,-3
O=C(CSc1nnc(-c2cccs2)o1)c1cccs1,2,0,-1,8.0*,12*,7.0*
NNC(=O)c1cc2c(ccc3ccccc32)o1,0,3,-6,-1,x,x
Cc1ccccc1-c1nnc(SCc2ccccc2)o1,0,0,2,13*,7,5
CCCc1ncc(C[n+]2ccccc2C)c(N)n1,-1,0,-4,9.1*,-1,1
CC(C)(C)c1ccc(C(=O)NCC(=O)NCc2ccccn2)cc1,0,0,-2,8.4*,1,2
COc1ccc2cc3cc(C(=O)NCc4ccc5c(c4)OCO5)oc3nc2c1,0,-66,-7,0,x,x
COc1cccc(-c2cc(C(=O)NCc3ccco3)no2)c1,0,0,0,8.4*,7,11*
O=C(COC(=O)c1ccc(Cl)c(S(=O)(=O)N2CCCCC2)c1)NC1CCCCC1,0,0,-2,15*,2,-1
NC(=O)c1ncn([C@@H]2O[C@H](CNCc3cccn3-c3ccncc3)[C@@H](O)[C@H]2O)n1,0,0,-10,8.4*,0,-1
